Data from the supplement of paper PMC6555819.

How the values were obtained:
Assay in all cases: PBM binding z-score (relative to random genomic background probes); higher = stronger binding; sequences stand for … in GC…GCGATTGACAGCGTAGAATGAAGG
[1] = tested on: FXR:RXRa (NR concentration 270 nM, RXRa partner concentration 90 nM)
Procedure, shortened: (§1)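 On custom Agilent 4×180K arrays, double-stranded probes with 34-nt variable regions carried direct-repeat seeds, single-nucleotide variants, half-site ablations or random human genomic background. Ligand-free nuclear receptor dimers were applied for 1 h, and binding was read with antibodies against each partner (one per run). Binding z-scores come from regression-normalized fluorescence, with the random background probes as reference.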

[2] = tested on: LXRa:RXRa (NR concentration 270 nM, RXRa partner concentration 90 nM)
Procedure, shortened: as §1

[3] = tested on: LXRa homodimer (NR concentration 270 nM)
Procedure, shortened: as §1

[4] = tested on: LXRb homodimer (NR concentration 270 nM)
Procedure, shortened: as §1

[5] = tested on: PPARg:RXRa 270nM:90nM, anti-RXR (NR concentration 270 nM, RXRa partner concentration 90 nM)
Procedure, shortened: as §1

[6] = tested on: PPARg:RXRa 30nM:10nM, anti-RXR (NR concentration 30 nM, RXRa partner concentration 10 nM)
Procedure, shortened: as §1

[7] = tested on: PPARg:RXRa 90nM:30nM, anti-RXR (NR concentration 90 nM, RXRa partner concentration 30 nM)
Procedure, shortened: as §1

[8] = tested on: PPARg:RXRa DBDmut IVT, anti-RXR (DBD mutation: RXRa K156A/R161A, NR concentration 270 nM, RXRa partner concentration 90 nM)
Procedure, shortened: as §1

[9] = tested on: PPARg:RXRa IVT, anti-PPARg (NR concentration 270 nM, RXRa partner concentration 90 nM)
Procedure, shortened: as §1

[10] = tested on: PPARg DBDmut:RXRa IVT, anti-PPARg (DBD mutation: PPARg1 K132A/R137A, NR concentration 270 nM, RXRa partner concentration 90 nM)
Procedure, shortened: as §1

[11] = tested on: PPARg DBDmut IVT, anti-PPARg (DBD mutation: PPARg1 K132A/R137A, NR concentration 270 nM)
Procedure, shortened: as §1

[12] = tested on: PPARg homodimer (NR concentration 180 nM)
Procedure, shortened: as §1

[13] = tested on: PXR homodimer (NR concentration 270 nM)
Procedure, shortened: as §1

[14] = tested on: RARa homodimer (NR concentration 270 nM)
Procedure, shortened: as §1

[15] = tested on: RARb:RXRa (NR concentration 270 nM, RXRa partner concentration 90 nM)
Procedure, shortened: as §1

[16] = tested on: RARb homodimer (NR concentration 270 nM)
Procedure, shortened: as §1

[17] = tested on: PPARa:RXRa (NR concentration 270 nM, RXRa partner concentration 90 nM)
Procedure, shortened: as §1

[18] = tested on: PPARg:RXRa (NR concentration 180 nM, RXRa partner concentration 90 nM)
Procedure, shortened: as §1

[19] = tested on: PXR:RXRa (NR concentration 270 nM, RXRa partner concentration 90 nM)
Procedure, shortened: as §1

[20] = tested on: RARa:RXR (NR concentration 270 nM, RXRa partner concentration 90 nM)
Procedure, shortened: as §1

| Sequence | PBM binding z-score [1] | PBM binding z-score [2] | PBM binding z-score [3] | PBM binding z-score [4] | PBM binding z-score [5] | PBM binding z-score [6] | PBM binding z-score [7] | PBM binding z-score [8] | PBM binding z-score [9] | PBM binding z-score [10] | PBM binding z-score [11] | PBM binding z-score [12] | PBM binding z-score [13] | PBM binding z-score [14] | PBM binding z-score [15] | PBM binding z-score [16] | PBM binding z-score [17] | PBM binding z-score [18] | PBM binding z-score [19] | PBM binding z-score [20] |
| --- | --- | --- | --- | --- | --- | --- | --- | --- | --- | --- | --- | --- | --- | --- | --- | --- | --- | --- | --- | --- |
| ATATGTAGGTTAAAGGTCATTCAGGTTGGTTCGC | 7.3 | 6.58 | 6.86 | 2.72 | 11 | 13.3 | 13.6 | 8.31 | 8.56 | 4.82 | 3.73 | 4.43 | 7.91 | 3.28 | 4.74 | 4.8 |  |  |  |  |
| CCTGCTAGGTCAAAGGTCAGCTAAAGCAGCTCGC | 7.56 | 6.38 | 2.52 | 1.05 | 10.2 | 11.3 | 12.6 | 5.89 | 7.37 | 3.16 | 2.19 | 7.33 | 0.666 | 3.79 |  | 4.91 |  |  |  |  |
| TCGTGTAGGTTACGGGGGCATTCAGGGATGAAGA | 3.84 | 3.76 | 1.21 |  | 6.17 | 4.82 | 5.8 | 5.22 | 6.27 |  |  | 3.1 | 2.98 | 1.46 | 3.34 | 2.92 | 4.58 | 6.02 | 3.98 | 3.71 |
| ATCGAAAGGTCCAAGGTGAGTATACCCACCCGAA | 0.219 |  | -0.213 | 0.175 | 0.802 | 0.219 | 0.627 | -0.563 | 0.666 | 0.0343 | 0.185 | 0.369 | -0.107 | 0.706 | 1.49 | 0.938 | 0.771 | 1.01 | 0.0935 | 0.511 |
| TACCCTAGGTCATGGGCCAGTATACCACGCGAAC | 5.02 |  | 6.35 | 2.13 | 4.25 | 1.59 | 3.13 | 1.55 | 3.86 | 1.09 | 0.696 | 2.52 | 0.812 | 0.836 | 4.11 | 3.19 | 4.51 | 4.58 | 2.07 | 3.19 |
| TATACAAGGTCAAAGGCCAGAGTACGAATGTCGA | 7.51 |  | 6.08 | 4.21 | 7.39 | 5.48 | 7.66 | 2.91 | 5.15 | 1.68 | 2.18 | 2.34 | 0.743 | 0.491 | 5.27 | 4.35 | 6.24 | 8.52 | 4.53 | 5.37 |
| CGTCAAAGTTCAACTGAGGTAACGTAAAGCACGC | 7.32 |  | 5.02 | 2 | 5.58 | 2.33 | 4.11 | 0.26 | 2.31 | 0.285 | 0.242 | 3.03 | 4.5 | 1.6 | 5.41 | 4.06 | 5.29 | 5.04 | 5.86 | 4.36 |
| CCGAATAGGTTACGAGGGGGCATTCAGTGCGAAT | 3.52 | 7.98 | 2.43 |  | 3.71 | 2 | 2.62 | 2.73 | 3.59 |  |  | 2.64 | 5.9 | 0.865 | 2.89 | 2.69 | 3.85 | 2.08 | 5.5 | 3.8 |
| CGTCCAAGGTCATTGGAGGTCAGTGAAGACAGAT | 7.92 |  | 6.77 | 1.93 | 5.76 | 2.48 | 4.57 | 3.6 | 4.79 | 0.319 | -0.697 | 5.59 | 8.63 | 2.43 | 5.56 | 5.54 |  | 5.48 | 7.17 | 6.25 |
| TCTTGTAGATCGATAGAGGTTAAGAAAGTGCGCT | 0.392 |  | -0.317 | -0.0814 | 1.66 | 2.48 | 1.93 | 0.891 | 0.198 | 0.295 | 0.641 | 0.199 | 0.241 | 0.262 | 0.661 | 0.946 | 1.48 | -0.159 | 2.67 | 1.23 |
| CCTAGCAGGCCAATCTAGGTCACTCAAGGCTTGA | 1.46 |  | 0.192 | -0.859 | 2.47 | 0.115 | 1.49 | 5.08 | 5.19 | -0.0838 | -0.865 | 0.707 | -0.261 | -0.161 | 2.02 | 2.68 |  | 2.1 | 1.51 | 1.37 |
| ATATGTAGGTTAGCTGAGGTCATTCAGACTAGGC | 5.29 |  | 6.24 | 1.12 | 4.91 | 2.35 | 4.11 | 6.93 | 6.48 | 2.26 | 1.4 | 3.04 | 6.09 | 1.7 | 3.34 | 4.04 |  | 5.21 | 6.68 | 4.95 |
| CCTTACGGGTTACTCCAGGTTATAGCATCGGAGT | 2.01 |  | 5.38 | -0.167 | 0.711 | -0.136 | 0.413 | 0.986 | 0.994 | 0.298 | -0.838 | 0.398 | 0.558 | 0.599 | 1.02 | 0.561 |  | 0.504 | 2.52 | 1.68 |
| CCTACTGGGCCGTTCAGAGGTCATTGATCATATG | 2.45 |  | 5.59 | 0.189 | 2.48 | 0.658 | 1.67 | 1.34 | 2.34 | -0.522 | -0.314 | 1.94 | 2.25 | 0.491 | 2.7 | 3.78 | 3.56 | 1.33 | 4.75 | 4.52 |
| TCTCGGAGGACACAAAGGTCAGAGCTTTCCAGAG | 3.05 |  | 2.17 | -0.2 | 4.43 | 3.16 | 4.07 | 1.57 | 2.39 | -0.467 | -0.672 | 2.65 | 3.76 | 1.37 | 4.22 | 4.77 |  | 3.27 | 4.46 | 4.59 |
| CAAAATAGGTCACCGGAAGGTCAAAGTCCGCATG | 7.48 |  | 5.46 | 1.73 | 7.64 | 6.2 | 7.69 | 7.95 | 8.01 | 1.87 | 1.44 | 8.87 | 1.96 | 4.27 |  | 5.89 | 6.51 | 9.14 | 6.56 | 8.2 |
